Inconclusive results are not listed. Unmarked numbers belong to inactive results. The source made the active and inactive calls. Calls come from the whole dose curve; as a rule, active = well fitted inhibition curve with a large enough effect; inconclusive = small, poorly fitted or top-dose-only effect; inactive = no such curve, though single readings can be large or run the other way.
What follows are compounds tested against Rap guanine nucleotide exchange factor 3 (Homo sapiens) (UniProt O95398) (assay: Counterscreen qHTS for antagonist of cAMP-regulated guanine nucleotide exchange factor 3 (EPAC1) (AID 1645888; note: % of control where 0% means no effect)). Details: Rap1B-BODIPY-GDP nucleotide exchange, fluorescence; series mostly up to 154 µM.
Text: Assay Provider (PI): Xiaodong Cheng Ph.D. The University of Texas Medical Branch, […], TX MLPCN Grant: NS066510 In multi-cellular eukaryotic organisms, the effects of cAMP are transduced by two ubiquitously-expressed intracellular cAMP receptors, the classic protein kinase A/cAMP-dependent protein kinase (PKA/cAPK) and the more recently discovered exchange protein directly activated by cAMP/cAMP-regulated guanine nucleotide exchange factor (EPAC/cAMP-GEF). Both PKA and EPAC are ubiquitously expressed in all tissues, and an increase in intracellular cAMP levels will lead to the activation of both PKA and EPAC. Therefore, careful dissections of the individual role and relative contribution of EPAC and PKA within the overall cAMP signaling in various model systems are critical for further elucidating the mechanism of cAMP signaling. To date no EPAC-specific antagonists and agonist, as well as isoform-specific agonists have been reported, and developing EPAC-specific pharmacological probes to determine the physiological functions that EPAC play in the overall cAMP-mediated signaling remains a major challenge within the research field. Furthermore, identified regulators of EPAC may lead to new mechanism-based therapeutic strategies specifically targeting the EPAC / cAMP-signaling components as EPAC has been implicated to play important roles in major human pathological conditions such as diabetes, heart disease, and cancer. This qHTS will be used to screen the Molecular Libraries Small Molecule Repository (MLSMR) as a concentration-titration series using the NCGC unique quantitative screening (qHTS) platform to find activators for EPAC1. In addition, this assay will also be used as a counterscreen for the EPAC2 qHTS. This fluorescent based assay is developed and validated for EPAC1 that measures exchange using EPAC effector Rap1 complex with BODIPY-GDP, a GDP analog with a tethered fluorophores. Activators are identified by monitoring the change in fluorescence signal as the exchanged free BODIPY-GDP has a reduced fluorescence compared to Rap1-bound BODIPY-GDP. Increase in signal (activation) is the desired outcome for the EPAC1 agonist while no activity in this assay is desired for the EPAC2 agonist counterscreen. Reference: [1] de Rooij, J., Zwartkruis, F. J., Verheijen, M. H., Cool, R. H., Nijman, S. M., Wittinghofer, A., and Bos, J.L. (1998) Nature 396, 474-477. Kawasaki, H., Springett, G. M., Mochizuki, N., Toki, S., Nakaya, M., Matsuda, M., Housman, D. E., and Graybiel, A. M. (1998) Science 282, 2275-2279.
EPAC1 Counterscreen PROTOCOL TABLE SEQUENCE No. (e.g., 1, 2, 3, etc.); […] (e.g., Cells, Incubation, Reagent, etc.); VALUE and DESCRIPTION. 1. Reagent. 3 uL. [1x] 250 nM Rap1B-BODIPY-GDP, and 50 uM GDP. 2a. Compound. 23 nL. Control 6,572 uM cAMP (working concentration). 2b, 2c. Compound. 23 nL. Control activator and inhibitor; 234 - 30,000 uM cAMP and 16.4 - 10,000 uM. 2d. Compound. 46 nL. MLSMR follow-up library; 0.64 - 10,000 uM. 3. Time. 15 sec, 1000rpm. Centrifuge. 4. Time. 5 min. Incubation at room temperature. 5. Detector. Fluorescence. (Read 1), Ex/Em = 480 nm / 540 nm. 6. Time. 30 min. Incubation at room temperature. 7. Detector. Fluorescence. (Read 2), Ex/Em = 480 nm/ 540 nm. 8. Reagent. 1uL. Dispense either [4x] 10 uM cAMP or buffer. 9. Time. 15 sec, 1000 rpm. Centrifuge. 10. Time. 5 min. Incubation at room temperature. 11. Detector. Fluorescence. (Read 3), Ex/Em = 480 nm / 540 nm. 12. Time. 30 min. Incubation at room temperature. 13. Detector. Fluorescence. (Read 4), Ex/Em = 480 nm / 540 nm. NOTES (numbers refer to Sequence numbers above; values are from representative experiments) 1. Medium-binding black solid-bottom Greiner plates (789176-F). Dispense 3 uL of [1x] 250 nM Rap1B-BODIPY-GDP, and 50 uM GDP into columns 1 to 48. 2a. Control compound cAMP (6,572 uM, column 3, rows 1 to 32) single pin-transferred for a [final] of 50 uM. 2b. […]

Rap guanine nucleotide exchange factor 3 (Homo sapiens), sequence (O95398 whole entry, looked up): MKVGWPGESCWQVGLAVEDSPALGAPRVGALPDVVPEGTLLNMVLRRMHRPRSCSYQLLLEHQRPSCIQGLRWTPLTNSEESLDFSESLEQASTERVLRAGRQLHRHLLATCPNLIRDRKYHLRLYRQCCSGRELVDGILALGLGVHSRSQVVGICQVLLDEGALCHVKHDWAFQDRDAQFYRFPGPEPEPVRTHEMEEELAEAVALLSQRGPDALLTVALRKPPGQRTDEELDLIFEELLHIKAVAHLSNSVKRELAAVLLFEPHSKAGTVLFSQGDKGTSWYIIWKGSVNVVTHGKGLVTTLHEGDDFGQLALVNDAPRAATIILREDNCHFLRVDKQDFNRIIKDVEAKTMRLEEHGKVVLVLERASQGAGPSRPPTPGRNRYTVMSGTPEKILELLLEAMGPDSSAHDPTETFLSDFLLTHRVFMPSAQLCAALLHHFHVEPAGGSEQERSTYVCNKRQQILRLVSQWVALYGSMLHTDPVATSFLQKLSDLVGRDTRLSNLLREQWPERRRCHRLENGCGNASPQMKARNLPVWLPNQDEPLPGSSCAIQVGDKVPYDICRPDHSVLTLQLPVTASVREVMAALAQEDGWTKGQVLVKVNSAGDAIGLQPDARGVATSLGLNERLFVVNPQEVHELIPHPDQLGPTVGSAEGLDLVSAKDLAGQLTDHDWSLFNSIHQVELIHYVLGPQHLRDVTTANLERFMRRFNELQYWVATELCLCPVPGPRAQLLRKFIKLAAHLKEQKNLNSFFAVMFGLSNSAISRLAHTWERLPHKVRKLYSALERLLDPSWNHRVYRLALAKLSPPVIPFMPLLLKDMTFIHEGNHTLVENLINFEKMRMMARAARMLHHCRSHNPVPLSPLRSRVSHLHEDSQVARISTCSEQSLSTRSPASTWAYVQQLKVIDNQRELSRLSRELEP

| Compound | outcome | activity change, negative = inhibition |
| --- | --- | --- |
| COc1ccc(C2C=C(C)Oc3c2c(=O)oc2ccccc32)cc1OC (stereo not given) | inactive | – |
| CC[C@@H]1c2ccccc2[C@@H]2CC[C@H]1N2c1ccccc1 | – | -4.57% [at 30.8 µM] |
| O=C(c1cc(-c2ccc(Cl)cc2)n(-c2ccc(Cl)cc2Cl)n1)N1CCOCC1 | inactive | – |
| NC(=O)c1ccc(N=Cc2c(O)n(Cc3ccco3)c(=O)[nH]c2=O)cc1 | inactive | – |
| CC(C)c1ccc(C(c2c(O)c3ccccc3oc2=O)c2c(O)c3ccccc3oc2=O)cc1 | inactive | – |
| O=C(c1cc(Cl)cc(Cl)c1)N1Cc2ccccc2-n2nncc2C1 | – | 29.2% [at 30.8 µM] |
| Cc1cccc(OCCn2cccc2/C=C2/C(=O)NC(=O)N(Cc3ccco3)C2=O)c1 | inactive | – |
| Cc1cc(/C=C2/C(=O)NC(=O)N(Cc3ccco3)C2=O)c(C)n1-c1ccccc1O | – | -13.1% [at 30.8 µM] |
| Cc1ccccc1-c1nc(CN2C(=O)CN=C(c3ccccc3)c3ccccc32)c(C)o1 | inactive | – |
| COc1ccc(N2C(=O)NC(=O)/C(=C/c3ccc([N+](=O)[O-])s3)C2=O)cc1 | inactive | – |
| CCc1nc2ccccc2c(=O)n1-c1ccccc1OC | inactive | – |
| COC(=O)c1cn(C(=O)c2cccc3ccccc23)c2ccccc12 | inactive | – |
| CCOC(=O)[C@]12Cc3cc(OC)ccc3[C@H]1N(Cc1ccccc1)C(=O)c1ccccc12 | inactive | – |
| Cc1cccc(CN2C(=O)CN=C(c3ccccc3)c3cc(Cl)ccc32)c1 | inactive | – |
| CCOC(=O)[C@]12Cc3ccc(C)cc3[C@H]1N(C1CCCCC1)C(=O)c1cc(OC)ccc12 | inactive | – |
| Cc1ccc(C)c(Cn2c(C(=O)O)c(C=O)c3ccccc32)c1 | – | -5.1% [at 30.8 µM] |
| CC(C)C/C(=N/O)c1cn(C)c2ccccc12 | inactive | – |
| Cc1cc(OC(C)C(=O)N[C@H](C(=O)O)c2ccccc2)c2c3c(c(=O)oc2c1)CCC3 (stereo not given in full) | inactive | – |
| O=C1NC(=O)N(Cc2ccccc2)C(=O)/C1=C\C=C\c1ccco1 | – | -17.1% [at 30.8 µM] |
| CCCNC1=C(C)C(=O)C2=C(C1=O)C(COC(N)=O)[C@]1(OC)C3NC3CN21 (stereo not given in full) | inactive | – |

| Compound | outcome | activity change, negative = inhibition |
| --- | --- | --- |
| Cc1cc(/C=C2\C(=O)NC(=O)N(c3ccc(Cl)cc3)C2=O)c(C)n1-c1sc2c(c1C#N)CCCC2 | – | -13.5% [at 30.8 µM] |
| O=[N+]([O-])c1ccc(N(CCO)CCO)c2c1no[n+]2[O-] | inactive | – |
| CCOC(=O)[C@]12Cc3cc(C)ccc3[C@H]1N(Cc1ccccc1)C(=O)c1ccccc12 | inactive | – |
| CCOC(=O)[C@]12Cc3cc(Cl)ccc3[C@H]1N(CC(=O)OC)C(=O)c1ccccc12 | inactive | – |
| COc1ccc(-n2c(/C=C/c3ccc(O)c(O)c3)nc3ccccc3c2=O)cc1 | inactive | – |
| COC(=O)c1cn(Cc2ccc(F)cc2)c2ccccc12 | inactive | – |
| O=C1Nc2ccccc2/C1=C/c1nc2ccccc2c(=O)n1-c1ccc(O)cc1 | – | -7.19% [at 30.8 µM] |
| O=C1NC(=O)N(Cc2ccco2)C(=O)/C1=C\c1ccc(-c2ccc(F)cc2)o1 | – | -21.9% [at 30.8 µM] |
| Cn1cccc1/C=C1\C(=O)NC(=O)N(Cc2ccccc2Cl)C1=O | inactive | – |
| CCCCNC(=O)c1c(N)n(CCCOC)c2nc3ccccc3nc12 | inactive | – |
| Cc1oc(-c2ccccc2)nc1CN1C(=O)CN=C(c2ccccc2)c2ccccc21 | – | -7.89% [at 30.8 µM] |
| COCCNC(=O)Cn1cc(/C=C2\C(=O)NC(=O)N(c3ccccc3F)C2=O)c2ccccc21 | inactive | – |
| Cc1ccc(N)c(C(=O)c2ccc(Br)cc2)c1 | inactive | – |
| Cc1ccccc1N1C(=O)NC(=O)/C(=C\c2ccc3c(c2)CCCN3Cc2ccccc2)C1=O | inactive | – |
| COP(=O)(/C=C(\Cl)c1ccccc1)/C=C(\Cl)c1ccccc1 | inactive | – |
| COc1ccc(OC)c(N2C(=O)NC(=O)/C(=C/c3ccc([N+](=O)[O-])s3)C2=O)c1 | – | 10.9% [at 30.8 µM] |
| COC(=O)C1C2c3ccccc3C(c3ccccc32)C1(C)C(=O)OC (stereo not given) | – | 4.93% [at 30.8 µM] |
| OC1/C(=C/c2ccc(C(F)(F)F)cc2)N2CCC1CC2 (stereo not given) | inactive | – |
| O=Cc1c(C(=O)O)n(Cc2ccc(Cl)cc2)c2ccccc12 | inactive | – |
| CCOC(=O)[C@]12Cc3cc(Cl)ccc3[C@H]1N(Cc1ccccc1)C(=O)c1ccccc12 | inactive | – |
